# Rows were chosen to be rich in hits. Some 4% of all compounds tested hit in one or more screens of this group.
# KKLEB cytotox = counter-screen for CF NF-kB inhibitors: cytotoxicity. KKLEB CF airway cells viability, ATPlite luminescence, overnight; stronger effect = lower value; cells stimulated with P. aeruginosa culture filtrate. 360,000 compounds, 0.36% hits. AID 602141. activity change (cytotoxicity), % at 5 µM;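 active means corrected activity change at or below -50% at 5 µM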
# TWEAK-Fn14 inh = blocks TWEAK-Fn14 interaction in a reporter cell assay; TWEAK-stimulated Fn14 reporter cells, luciferase luminescence, 8 h; inhibition, % at 10 µM; 360,000 compounds, 2% hits; in the data active means inhibition above about 50%
# TROY NFkB inh = inhibitors of TROY-dependent NF-kB signaling; Q293 LMP1-TROYcd NF-kB luciferase reporter, 4 h; inhibition, % at 10 µM; 360,000 compounds, 0.98% hits; AID 1347056;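 active means compounds whose plate-normalised and pattern-corrected inhibition of the luciferase reporter signal at the single screening dose is 50% or more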
# HIF-2a block = inhibitors of HIF-2a | inhibition, % at 18.8 µM | 360,000 compounds, 0.72% hits | 786-0 RCC cells HIF-2a reporter, luciferase luminescence, overnight | AID 624352;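 active means inhibition of the luminescence signal of 40% or more relative to plate controls, in a single-dose primary screen at 18.75 µM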
# Peg3 promoter = inhibitors of Peg3 promoter; AID 588405; HeLa PEG-Prom luciferase reporter, luminescence, overnight; inhibition, % at 20 µM; 360,000 compounds, 1.7% hits;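 active means inhibition of at least 50% at 20 µM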
# CF NFkB inh = cystic fibrosis NF-kB activation inhibition; inhibition, % at 5 µM; AID 588850; KKLEB NF-kB-GFP reporter, PAF-induced, GFP fluorescence overnight; 360,000 compounds, 0.86% hits;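 active means at least 50% inhibition at 5 µM, scaled per plate between neutral and stimulator controls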;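 further: PAF is a Pseudomonas aeruginosa culture filtrate used as stimulus; plate controls were PAF-stimulated DMSO wells for no effect and unstimulated DMSO wells for full effect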
# Starred values were filed as active, the others as inactive; . = no result shown.
SMILES,KKLEB cytotox,TWEAK-Fn14 inh,TROY NFkB inh,HIF-2a block,Peg3 promoter,CF NFkB inh
Cc1cc(/C=N/NC(=O)c2ccncc2)c(C)n1-c1ccccc1,2,-16,-32,-174,-139,-6
O=C(Cc1ccccc1)Nc1nc2ccccc2[nH]1,-5,39,64*,-209,-188,3
Cc1cc(/C=C(\C#N)C(=O)Nc2ccc(F)cc2)c(C)n1-c1ccc(N2CCOCC2)c([N+](=O)[O-])c1,-10,53*,38,-8,6,5
CCN(CC(=O)NCc1ccc(Cl)cc1)C(=O)CN1C(=O)NC(CC)(c2ccccc2)C1=O (configuration not stated),10,91*,-10,11,8,4
CC1CCN(C(=O)CC#N)CC1,1,-7,4,18,7,-9
Cc1ccc(NC(=O)CN2C(=O)NC(C)(CC(C)C)C2=O)cc1F (configuration not stated),14,12,1,13,9,-2
CCN1C(N(C)CCc2cccs2)=N[C@@H](c2ccccc2)C(C(=O)OC)=C1C,-12,0,-20,7,-5,-24
COc1ccc(-c2nc(CS(=O)(=O)CC(=O)NCCc3ccc(C)cc3)c(C)o2)cc1,3,-7,-22,3,9,23
CCCNC(=O)NC(=O)COc1ccc(-c2ccc(C#N)cc2)cc1,-4,0,1,9,7,-23
CC(C)C1C(=O)N(Cc2cn(Cc3ccco3)nn2)CCS(=O)(=O)N1Cc1ccc(-c2ccccc2)cc1 (configuration not stated),5,34,10,-19,-8,32
Cc1nc(SC(C(N)=O)c2ccccc2)c(C#N)c(C)c1C (configuration not stated),17,-7,1,-63,-50,-18
COc1ccc(NC(=O)c2cc3c([nH]c4ccccc43)c(C)n2)cc1,5,-8,-26,7,-12,-18
CCOC(=O)c1ccc(NC(=S)P(=O)(c2ccccc2)c2ccccc2)cc1,-5,71*,-13,-4,1,-8
COc1cccc2c1C(=O)c1c(O)c3c(c(O)c1C2=O)C[C@@](O)(C(C)=O)C[C@@H]3O[C@H]1C[C@H](N)[C@H](O)[C@H](C)O1,-47,96*,69*,26,89*,66*
Cc1cc2nc(-c3ccccn3)c(-c3ccccn3)nc2cc1C,3,15,-2,-127,-111,-2
COc1ccc(NC(=O)CCC(=O)c2cccs2)c(OC)c1,4,57*,2,-55,-52,3
Cc1ccc(S(=O)(=O)Nc2ccccn2)c(C)c1,5,16,4,15,1,-6
OC(c1ccccc1)(c1ccccc1)C1CCN(CCCOc2cccc(OC(F)(F)F)c2)CC1,.,-1,16,11,.,.
Cc1cc(C)cc(Nc2ccc3nonc3c2[N+](=O)[O-])c1,-7,-8,6,19,4,7
CN1C/C(=C/c2ccsc2)C(=O)/C(=C/c2ccsc2)C1,8,25,-5,47*,36,-39
COc1cccc(Sc2nc(-c3ccccc3)ncc2S(C)(=O)=O)c1,-13,91*,71*,-87,-19,38
O=c1c2ccccc2oc2ccc(C#CC3(O)CCCCC3)cc12,-57*,98*,89*,-2,37,-28
c1ccc2[nH]c(CSc3nnc(-c4ccncc4)o3)nc2c1,-2,58*,.,8,-2,-6
CCOC(=O)c1ccc(NC(=O)CCS(=O)(=O)Cc2ccccc2)cc1,-9,-1,-27,13,-3,-2
O=C(CCc1nc2ccccc2c(=O)[nH]1)Nc1cc(C(F)(F)F)ccc1N1CCCC1,-14,62*,51*,-6,13,12
SMILES,KKLEB cytotox,TWEAK-Fn14 inh,TROY NFkB inh,HIF-2a block,Peg3 promoter,CF NFkB inh
Cc1ccc(/C=C2/SC(=S)N(CCCC(=O)Nc3cc([N+](=O)[O-])ccc3O)C2=O)cc1,-12,38,27,65*,10,8
O=C1CCC[C@@H]2Cc3nc4cc5c(cc4cc3[C@@H]3CCN1[C@H]23)OCO5,4,-15,-49,-140,-89,1
COc1ccc(C2(C#N)CCC(=O)N2c2ccccc2)cc1 (configuration not stated),12,-17,52*,18,5,-8
CCC(CC)C(=O)OCC(=O)C1(O)CCC2C3CCC4=CC(=O)CCC4(C)C3C(O)CC21C (configuration not stated),14,6,33,6,-9,64*
Cc1cc(C(=O)COC(=O)Cc2n[nH]c(=O)c3ccccc23)c(C)n1-c1ccc2c(c1)OCCO2,4,68*,39,-2,25,10
CSCCC(NS(=O)(=O)c1ccc(Cl)cc1)C(=O)OCC(=O)c1c(C)[nH]c2ccccc12 (configuration not stated),3,62*,82*,0,49,1
CCCCCCCCCCCCCCCC[N+](C)(C)Cc1ccc(F)cc1,-32,6,13,37,105*,10
COc1cccc(CNC(=O)c2ccc(OCC(=O)N3CCOCC3)c(OC)c2)c1,-6,-28,-1,13,-1,6
O=C1C=C(Nc2ccc(F)cc2)c2ccccc2C1=O,-19,47,32,-32,12,82*
O=[N+]([O-])c1cccc(S(=O)(=O)Nc2ccc(-c3ccc(N4CCCC4)nn3)cc2)c1,18,-30,-44,-50,-40,-33
COc1ccccc1-c1cc(-c2ccccc2)nc(SC(C(N)=O)c2ccccc2)c1C#N (configuration not stated),-72*,-33,5,5,47,60*
CCN(CC(=O)Nc1cc(Cl)ccc1C)C(=O)C1CCN(c2ncnc3sc(C)c(C)c23)CC1,-14,39,36,11,66*,42
NS(=O)(=O)c1cccc(NC(=O)CSc2nnc3n2CCCCC3)c1,5,0,7,12,3,10
COc1cccc(OC)c1-c1nn(-c2ncc(C(F)(F)F)cc2Cl)c(=O)o1,-8,-1,5,6,12,6
CCCCCc1ccc(OCCOCCn2c[n+](C)c3ccccc32)c(CCCCC)c1,-43,89*,52*,9,105*,38
CC(=O)CCc1ccc(OCCCOc2cccc3cccnc23)cc1,-6,-35,-35,-154,-80,7

# Assay outcomes (PubChem)
